{
  "source": "PubChem BioAssay AID1259421",
  "about": "(Broad Institute, 2018)",
  "note": "Where “and” joins values, the source holds several entries; their conditions need not be identical. Equal entries are not always repeated. The whole screen tested about 6,400 compounds, of which about 610 (9.5%) were called active. Rule as the data show it: active = activity change below about -70%; inconclusive = no clear call, values can overlap the other calls; inactive = above that. Shown is part of a subset that was picked to be rich in actives. Where a structure was tested more than once in an assay, its records may differ in their call.",
  "data": [
    {"experiment": "Toxoplasma gondii ME49Luc growth in HeLa cells, luciferase, no IFN-y, primary screen (AID 1259421)", "conditions": "T. gondii ME49Luc in HeLa, 72 h, stronger effect = lower value, concentration not given here", "values": [
      {"smiles": "Ic1cc(-c2ccccc2)ncn1", "activity change, negative = inhibition": "1.75% (inactive)"},
      {"smiles": "Cc1cc(=O)c2c(O)c3c(O)cc(O)c4c5c(O)cc(O)c6c(O)c7c(=O)cc(C)c8c1c2c(c34)c(c65)c78", "activity change, negative = inhibition": "-7.43% (inactive)"},
      {"smiles": "COC(=O)[C@H](Cc1ccc([N+](=O)[O-])cc1)NC(=O)c1cccc2ccccc12", "activity change, negative = inhibition": "3.56% (inactive)"},
      {"smiles": "CCn1cnc(C(=O)NC)c1C(=O)NC", "activity change, negative = inhibition": "4% (inactive)"},
      {"smiles": "c1cc2c(cc1C1CCCCC1)c1c3n2CCNC3CCC1", "note": "(stereo not given)", "activity change, negative = inhibition": "23.6% (inactive) and 27.3% (inactive)"},
      {"smiles": "COc1cc(N)c(Cl)cc1C(=O)N[C@@H]1CCNCC1OC", "note": "(stereo not given in full)", "activity change, negative = inhibition": "8% (inactive)"},
      {"smiles": "CO/N=C(/C(=O)NC1C(=O)N2C(C(=O)OC(C)OC(C)=O)=C(COC(N)=O)CSC12)c1ccco1", "note": "(stereo not given)", "activity change, negative = inhibition": "4.1% (inactive)"},
      {"smiles": "N#CC(Cc1ccc(O)cc1)c1ccc(O)cc1", "note": "(stereo not given)", "activity change, negative = inhibition": "6.16% (inactive) and 5.25% (inactive)"},
      {"smiles": "COc1cc2ncnc(Nc3ccc(F)c(Cl)c3)c2cc1NC(=O)/C=C/CN1CCCCC1", "activity change, negative = inhibition": "-80.3% (active)"},
      {"smiles": "CO/N=C(/C(=O)N[C@@H]1C(=O)N2C(C(=O)OCOC(=O)C(C)(C)C)=C(/C=C/c3scnc3C)CS[C@H]12)c1csc(N)n1", "activity change, negative = inhibition": "2.91% (inactive)"},
      {"smiles": "Cc1c(O)c(=O)n(-c2ccccc2)n1C", "activity change, negative = inhibition": "-80.6% (active) and 1.34% (inactive)"},
      {"smiles": "CNCCn1c(=O)c2cc(OC)c(OC)cc2c2cnc3cc4c(cc3c21)OCO4", "activity change, negative = inhibition": "-94.2% (active)"},
      {"smiles": "CNC(=O)c1ccc(-c2cnc3ncc(Cc4ccc5ncccc5c4)n3n2)cc1F", "activity change, negative = inhibition": "-3.07% (inactive)"},
      {"smiles": "c1ccc(CNc2ncnc3nc[nH]c23)cc1", "activity change, negative = inhibition": "9.71% (inactive) and 7.45% (inactive)"},
      {"smiles": "Oc1c(I)cc(Cl)c2cccnc12", "activity change, negative = inhibition": "24.2% (inactive)"},
      {"smiles": "COc1cc2c(cc1OC(C)C)[C@H](c1ccc(Cl)cc1)N(c1ccc(N(C)CC3CCC(N4CCN(C)C(=O)C4)CC3)cc1)C(=O)C2", "note": "(stereo not given in full)", "activity change, negative = inhibition": "-56.4% (inactive)"},
      {"smiles": "O=C(O)Cc1csc(-c2ccc(Cl)cc2)n1", "activity change, negative = inhibition": "15.8% (inactive)"},
      {"smiles": "CCC(=O)OCC(=O)[C@@]1(OC(=O)CC)[C@@H](C)CC2C3CCC4=CC(=O)C=C[C@]4(C)C3(F)[C@@H](O)C[C@@]21C", "note": "(stereo not given in full)", "activity change, negative = inhibition": "-0.442% (inactive)"},
      {"smiles": "CCCCCCCC/C=C/CCCCCCCC(=O)NC(CO)Cc1ccc(O)cc1", "note": "(stereo not given)", "activity change, negative = inhibition": "6.19% (inactive)"},
      {"smiles": "COC[C@H](NC(=O)c1cnc(C)s1)C(=O)N[C@@H](COC)C(=O)N[C@@H](Cc1ccccc1)C(=O)C1(C)CO1", "note": "(stereo not given in full)", "activity change, negative = inhibition": "-88.8% (active)"},
      {"smiles": "[O-][NH2+]c1ccc(O)c2ncccc12", "activity change, negative = inhibition": "-71.9% (active) and -84.8% (active)"},
      {"smiles": "NC1[C@H]2CN(c3nc4c(cc3F)c(=O)c(C(=O)O)cn4-c3ccc(F)cc3F)C[C@@H]12", "note": "(stereo not given in full)", "activity change, negative = inhibition": "-37.5% (inactive)"},
      {"smiles": "N#CCC(=O)NN", "activity change, negative = inhibition": "10.7% (inactive)"},
      {"smiles": "O=C(O)c1ccc2nc(-c3cc(Cl)cc(Cl)c3)oc2c1", "activity change, negative = inhibition": "84.3% (inactive)"},
      {"smiles": "CCCCCCCCCCC(C)(C)C(=O)Nc1c(OC)cc(OC)cc1OC", "activity change, negative = inhibition": "16.9% (inactive)"},
      {"smiles": "COc1ccc(CCNCC(O)COc2cccc(C)c2)cc1OC", "note": "(stereo not given)", "activity change, negative = inhibition": "9.54% (inactive)"},
      {"smiles": "Cc1ccc2c(Br)cc(Br)c(OC(=O)c3ccccc3)c2n1", "activity change, negative = inhibition": "-89.9% (active)"},
      {"smiles": "Oc1cc(O)c2c(c1)O[C@H](c1ccc(O)c(O)c1)[C@@H](O)C2", "activity change, negative = inhibition": "6.21% (inactive) and -16.6% (inactive)"},
      {"smiles": "NC1CCN(c2cccc(Cl)n2)CC1", "activity change, negative = inhibition": "10.9% (inactive) and -8.3% (inactive)"},
      {"smiles": "C/C(=N\\NC(=S)N1CCC1)c1ccccn1", "activity change, negative = inhibition": "-84.6% (active)"},
      {"smiles": "Cc1ccc(F)c(NC(=O)Nc2ccc(-c3cccc4[nH]nc(N)c34)cc2)c1", "activity change, negative = inhibition": "-78.3% (active)"},
      {"smiles": "C=CCN1CCCC1CNC(=O)c1cc2[nH]nnc2cc1OC", "note": "(stereo not given)", "activity change, negative = inhibition": "3.75% (inactive)"},
      {"smiles": "CC(=O)O[C@H]1C[C@@H](O)C(C)(C)C2C[C@@H](OC(C)=O)[C@]3(C)C(CC[C@@]4(C)[C@H](c5ccoc5)OC(=O)C5OC543)[C@]21C", "note": "(stereo not given in full)", "activity change, negative = inhibition": "-2.36% (inactive)"},
      {"smiles": "O=S1(=O)N[C@H]2CCCN2c2ccccc21", "activity change, negative = inhibition": "1.4% (inactive)"},
      {"smiles": "CC[C@H](Nc1ncnc2nc[nH]c12)c1nc2cccc(F)c2c(=O)n1-c1ccccc1", "activity change, negative = inhibition": "0.609% (inactive)"},
      {"smiles": "CNC(=O)c1cc(Oc2ccc(NC(=O)Nc3ccc(Cl)c(C(F)(F)F)c3)cc2)ccn1", "activity change, negative = inhibition": "-70.5% (active) and -84.5% (active)"},
      {"smiles": "Cc1cc(C#N)cc(C)c1Oc1nc(Nc2ccc(C#N)cc2)nc(N)c1Br", "activity change, negative = inhibition": "-89.7% (active)"},
      {"smiles": "CCO[C@H]1OC(=O)C[C@@H]1NC(=O)[C@@H]1CCCN1C(=O)[C@@H](NC(=O)c1ccc(N)c(Cl)c1)C(C)(C)C", "activity change, negative = inhibition": "3.07% (inactive)"},
      {"smiles": "O=C(Nc1cn[nH]c1-c1nc2ccc(CN3CCOCC3)cc2[nH]1)NC1CC1", "activity change, negative = inhibition": "-84.3% (active)"},
      {"smiles": "CN1CCN(CCCN2c3ccccc3Sc3ccc(Cl)cc32)CC1", "activity change, negative = inhibition": "16.2% (inactive) and 18.1% (inactive)"},
      {"smiles": "Cc1cc(-c2ncc(CC(=O)Nc3ccc(-c4cnccn4)cn3)cc2C)ccn1", "activity change, negative = inhibition": "5% (inactive)"},
      {"smiles": "CC(C)(C(=O)NCC(F)(F)C(F)(F)F)C(=O)N[C@@H]1C(=O)Nc2ccccc2-c2ccccc21", "activity change, negative = inhibition": "-88.1% (active)"},
      {"smiles": "CC(C)=CCC/C(C)=C/C=C/C(C)=C/C=C/C(C)=C/C=C/C=C(C)/C=C/C=C(C)/C=C/C=C(\\C)CCC=C(C)C", "activity change, negative = inhibition": "-16.2% (inactive)"},
      {"smiles": "COc1c/c(=C2\\C=c3ccccc3=N2)[nH]/c1=C\\c1[nH]c(C)cc1C", "activity change, negative = inhibition": "-83.5% (active)"},
      {"smiles": "O=P(O)(O)OC(CO)CO", "activity change, negative = inhibition": "38% (inactive)"},
      {"smiles": "O=c1cc(-c2ccc(O)cc2)oc2cc(O)ccc12", "activity change, negative = inhibition": "22.2% (inactive)"},
      {"smiles": "CCCn1c(=O)[nH]c(=O)c2[nH]cnc21", "activity change, negative = inhibition": "6.86% (inactive)"},
      {"smiles": "Cc1[nH]c(/C=C2/C(=O)Nc3ccc(F)cc32)c(C)c1C(=O)NC[C@H](O)CN1CCOCC1", "activity change, negative = inhibition": "-69.2% (inactive)"},
      {"smiles": "Cc1cc(/C=C/C#N)cc(C)c1Nc1ccnc(Nc2ccc(C#N)cc2)n1", "activity change, negative = inhibition": "17.7% (inactive)"},
      {"smiles": "COc1ccc(C(C#N)C(C)C)cc1OC", "note": "(stereo not given)", "activity change, negative = inhibition": "21.3% (inactive)"}
    ]}
  ]
}
